Outcome and AC50 data for eight compounds are collected here from PubChem BioAssay (EPA / NIEHS).

Common to all, as to details: mRNA level, 48 h; actives raise or lower the signal
Read-out in assay [1]: Cyclin D1 (CCND1), CCND1 (gene 595)
Briefly: LTEA_HepaRG_CCND1: Life Technologies and Expression Analysis (LTEA) Assay for Cyclin D1 (CCND1) using HepaRG (AID 2283451). The gist of the method:
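HepaRG plated 48 h, medium switched to serum-free induction medium, chemicals added in duplicate (top 100 uM, half-log steps, 0.5% DMSO) for 48 h, cells lysed, RNA measured by TaqMan qRT-PCR.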

Read-out in assay [2]: flavin-containing dimethylaniline monooxygenases 3 (FMO3), FMO3 (gene 2328)
As to the kind of experiment: LTEA_HepaRG_FMO3: Life Technologies and Expression Analysis (LTEA) Assay for flavin-containing dimethylaniline monooxygenases 3 (FMO3) using HepaRG (AID 2283453). In short, it runs like this: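 Differentiated HepaRG cells in serum-free induction medium, exposed 48 h in duplicate to 8 half-log concentrations up to 100 uM in 0.5% DMSO. FMO3 mRNA by qRT-PCR, normalized to ACTB, GAPDH, POLR2A; bidirectional fit vs DMSO.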

Read-out in assay [3]: Cytochrome P450 (CYP1A1), CYP1A1 (gene 1543)
Briefly: LTEA_HepaRG_CYP1A1: Life Technologies and Expression Analysis (LTEA) Assay for Cytochrome P450 (CYP1A1) using HepaRG (AID 2283454). In short, it runs like this: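 HepaRG, 48 h post-plating switched to serum-free induction medium; 8-pt conc-response (top 100 uM, half-log, 0.5% DMSO), duplicates, 48 h. Lysis in RLT, TaqMan qRT-PCR for CYP1A1; gain or loss vs DMSO.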

Read-out in assay [4]: CFLAR gene, CFLAR (gene 8837)
As to the kind of experiment: LTEA_HepaRG_CFLAR: Life Technologies and Expression Analysis (LTEA) Assay for CFLAR gene using HepaRG (AID 2283455). In short, it runs like this:
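HepaRG cells were plated for 48 h, switched to serum-free induction medium, then exposed in duplicate for 48 h to 8 concentrations (top 100 uM, half-log steps, 0.5% DMSO). CFLAR mRNA was measured by qRT-PCR, normalized to ACTB, GAPDH and POLR2A.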

Read-out in assay [5]: Forkhead box O1 (FOXO1), FOXO1 (gene 2308)
As to the kind of experiment: LTEA_HepaRG_FOXO1: Life Technologies and Expression Analysis (LTEA) Assay for Forkhead box O1 (FOXO1) using HepaRG (AID 2283456). In short, it runs like this:
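Differentiated human HepaRG cells in serum-free induction medium were exposed in duplicate for 48 h to eight half-log concentrations (top 100 uM, 0.5% DMSO). FOXO1 mRNA was measured by TaqMan qRT-PCR, normalised to ACTB, GAPDH and POLR2A, and fitted bidirectionally against DMSO.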

Read-out in assay [6]: growth arrest and DNA damage 45 (GADD45A), GADD45A (gene 1647)
As to the kind of experiment: LTEA_HepaRG_GADD45A: Life Technologies and Expression Analysis (LTEA) Assay for growth arrest and DNA damage 45 (GADD45A) using HepaRG (AID 2283458). The gist of the method:
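Differentiated HepaRG cells exposed 48 h in serum-free induction medium to 8 concentrations, top 100 uM in half-log steps, 0.5% DMSO. GADD45A mRNA quantified by qRT-PCR, normalized to ACTB, GAPDH and POLR2A; bidirectional fit versus DMSO.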

Read-out in assay [7]: Forkhead box O3 (FOXO3), FOXO3 (gene 2309)
As to the kind of experiment: LTEA_HepaRG_FOXO3: Life Technologies and Expression Analysis (LTEA) Assay for Forkhead box O3 (FOXO3) using HepaRG (AID 2283459). The gist of the method: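 Differentiated human HepaRG cells in serum-free induction medium were exposed in duplicate for 48 h to eight half-log concentrations up to 100 uM in 0.5% DMSO. FOXO3 mRNA was quantified by qRT-PCR, normalized to ACTB, GAPDH and POLR2A, with bidirectional fitting versus DMSO.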

Read-out in assay [8]: ABC Transporter (ABCB1), ABCB1 (gene 5243)
Briefly: LTEA_HepaRG_ABCB1: Life Technologies and Expression Analysis (LTEA) Assay for ABC Transporter (ABCB1) using HepaRG (AID 2283460). The gist of the method: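 Differentiated human HepaRG cells, plated 48 h then switched to serum-free induction medium, were exposed in duplicate to eight half-log concentrations up to 100 uM in 0.5% DMSO for 48 h. ABCB1 mRNA was measured by TaqMan qRT-PCR, normalized to ACTB/GAPDH/POLR2A.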

Read-out in assay [9]: ABC Transporter (ABCC3), ABCC3 (gene 8714)
Briefly: LTEA_HepaRG_ABCC3: Life Technologies and Expression Analysis (LTEA) Assay for ABC Transporter (ABCC3) using HepaRG (AID 2283462). The gist of the method: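 Human HepaRG, 48 h dosing, 8-pt half-log series from 100 uM, 0.5% DMSO vehicle, duplicates. ABCC3 mRNA by TaqMan qRT-PCR, housekeeping-normalized; bidirectional curve fit vs DMSO.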

Read-out in assay [10]: ABC Transporter (ABCB11), ABCB11 (gene 8647)
As to the kind of experiment: LTEA_HepaRG_ABCB11: Life Technologies and Expression Analysis (LTEA) Assay for ABC Transporter (ABCB11) using HepaRG (AID 2283463). The gist of the method: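 Differentiated human HepaRG cells were exposed for 48 h in serum-free induction medium to eight half-log concentrations up to 100 uM in 0.5% DMSO. ABCB11 mRNA was quantified by qRT-PCR, normalized to ACTB, GAPDH and POLR2A, and fitted bidirectionally versus DMSO.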

Read-out in assay [11]: ABC Transporter (ABCC2), ABCC2 (gene 1244)
Briefly: LTEA_HepaRG_ABCC2: Life Technologies and Expression Analysis (LTEA) Assay for ABC Transporter (ABCC2) using HepaRG (AID 2283464). In short, it runs like this:
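HepaRG, 48 h post-plating; serum-free induction medium; cpd 8-pt, 100 uM top, half-log, 0.5% DMSO, duplicate, 48 h. Readout: ABCC2 mRNA by qRT-PCR, norm. ACTB/GAPDH/POLR2A. Bidirectional fit vs DMSO baseline.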

Read-out in assay [12]: Broad substrate specificity ATP-binding cassette transporter ABCG2 (Homo sapiens) (UniProt Q9UNQ0)
Briefly: LTEA_HepaRG_ABCG2: Life Technologies and Expression Analysis (LTEA) Assay for ABC Transporter (ABCG2) using HepaRG (AID 2283465). The gist of the method:
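Differentiated HepaRG cells in serum-free induction medium were exposed for 48 h, in duplicate, to eight half-log concentrations up to 100 uM in 0.5% DMSO. ABCG2 mRNA was measured by TaqMan qRT-PCR, normalized to ACTB, GAPDH and POLR2A, and fitted bidirectionally versus DMSO.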

Read-out in assay [13]: ATP-citrate lyase (ACLY), ACLY (gene 47)
As to the kind of experiment: LTEA_HepaRG_ACLY: Life Technologies and Expression Analysis (LTEA) Assay for ATP-citrate lyase (ACLY) using HepaRG (AID 2283466). The gist of the method:
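Differentiated human HepaRG cells in serum-free induction medium exposed 48 h, in duplicate, to eight half-log concentrations from 100 uM top in 0.5% DMSO; ACLY mRNA measured by qRT-PCR, normalized to ACTB, GAPDH, POLR2A, fitted bidirectionally versus DMSO.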

Read-out in assay [14]: Peroxisomal acyl-coenzyme A oxidase 1 (ACOX1) gene, ACOX1 (gene 51)
Briefly: LTEA_HepaRG_ACOX1: Life Technologies and Expression Analysis (LTEA) Assay for Peroxisomal acyl-coenzyme A oxidase 1 (ACOX1) gene using HepaRG (AID 2283467). In short, it runs like this: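 Differentiated human HepaRG cells were exposed in duplicate for 48 h in serum-free induction medium to eight half-log concentrations up to 100 uM in 0.5% DMSO. ACOX1 mRNA was then quantified by TaqMan qRT-PCR, normalized to ACTB, GAPDH and POLR2A.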

Read-out in assay [15]: Alkaline Phosphatase, Placental (ALPP) gene, ALPP (gene 250)
As to the kind of experiment: LTEA_HepaRG_ALPP: Life Technologies and Expression Analysis (LTEA) Assay for Alkaline Phosphatase, Placental (ALPP) gene using HepaRG (AID 2283468). The gist of the method:
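HepaRG, 48 h plating then 48 h dosing, serum-free induction medium, 0.5% DMSO. 8 conc, half-log, max 100 uM, duplicates. Endpoint: ALPP transcript by qRT-PCR, housekeeping-normalized; gain or loss fitted vs DMSO.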

Read-out in assay [16]: Bcl-2 (BAD) gene, BAD (gene 572)
Briefly: LTEA_HepaRG_BAD: Life Technologies and Expression Analysis (LTEA) Assay for Bcl-2 (BAD) gene using HepaRG (AID 2283469). In short, it runs like this:
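Differentiated human HepaRG cells in serum-free induction medium were exposed in duplicate for 48 h to eight concentrations (top 100 uM, half-log steps, 0.5% DMSO). BAD mRNA was quantified by qRT-PCR normalised to ACTB, GAPDH and POLR2A, with bidirectional fitting versus DMSO.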

Read-out in assay [17]: catalase (CAT), CAT (gene 847)
Briefly: LTEA_HepaRG_CAT: Life Technologies and Expression Analysis (LTEA) Assay for catalase (CAT) using HepaRG (AID 2283452). The gist of the method: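 Differentiated HepaRG cells in serum-free induction medium were dosed 48 h in duplicate, eight half-log concentrations from 100 uM in 0.5% DMSO. Transcript measured by TaqMan qRT-PCR, normalised to ACTB/GAPDH/POLR2A, fitted bidirectionally against DMSO.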

Read-out in assay [18]: growth arrest and DNA damage 45 (GADD45B), GADD45B (gene 4616)
Briefly: LTEA_HepaRG_GADD45B: Life Technologies and Expression Analysis (LTEA) Assay for growth arrest and DNA damage 45 (GADD45B) using HepaRG (AID 2283461). The gist of the method:
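HepaRG, ~100,000 cells/well, 48 h plating; serum-free induction medium; cpd 100 uM top, half-log x8, 0.5% DMSO, duplicate, 48 h; lysis in RLT, RNA isolation, qRT-PCR; norm ACTB/GAPDH/POLR2A; bidirectional fit vs DMSO.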

Activity calls are given as the source filed them. How the source made its calls: active means hit-call score of the fitted dose curve at least 0.9, where 1 is the maximum; inactive means score below 0.9.

Sequence of Broad substrate specificity ATP-binding cassette transporter ABCG2 (Homo sapiens) (Q9UNQ0 whole entry, looked up): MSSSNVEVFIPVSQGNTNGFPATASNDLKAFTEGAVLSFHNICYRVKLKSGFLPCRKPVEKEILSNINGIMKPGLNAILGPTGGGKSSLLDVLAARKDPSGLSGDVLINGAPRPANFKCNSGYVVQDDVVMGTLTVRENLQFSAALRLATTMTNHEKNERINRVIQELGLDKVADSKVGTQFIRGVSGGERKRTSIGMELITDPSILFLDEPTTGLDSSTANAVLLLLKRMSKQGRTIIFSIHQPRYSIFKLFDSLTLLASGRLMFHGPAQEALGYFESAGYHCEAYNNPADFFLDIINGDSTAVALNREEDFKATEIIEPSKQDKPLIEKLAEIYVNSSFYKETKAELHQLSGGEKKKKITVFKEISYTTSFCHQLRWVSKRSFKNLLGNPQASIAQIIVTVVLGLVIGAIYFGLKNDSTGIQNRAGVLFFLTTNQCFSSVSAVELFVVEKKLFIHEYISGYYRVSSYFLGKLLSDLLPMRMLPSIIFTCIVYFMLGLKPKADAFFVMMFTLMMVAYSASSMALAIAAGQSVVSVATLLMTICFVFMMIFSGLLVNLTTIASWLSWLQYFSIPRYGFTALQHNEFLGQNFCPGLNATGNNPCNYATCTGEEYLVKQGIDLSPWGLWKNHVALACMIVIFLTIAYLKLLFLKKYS

For the compound `COC(=O)CCCC(=O)OC`, the compound was called inactive in assay [1], in assay [2], in assay [3], in [4], in [5] and in assay [6]. Further, the compound was called inactive in [7], in assay [8], in assay [10], in assay [11], in assay [12] and in assay [13]. Besides, the compound was classed as inactive in [14] and in assay [15]. In assay [9], the AC50 was 0.263 µM (active).
`O=C(O)CC(O)(CC(=O)O)C(=O)O`: the compound was classed as inactive in assay [1], in assay [2], in assay [4], in assay [5], in [6] and in assay [7]. The outcome in assay [8], in assay [9], in [10], in [12], in [13] and in assay [14] was inactive. In assay [3], the AC50 was 50 µM (active).
With `Oc1ccccc1O`, the outcome in assay [1], in [2], in assay [3], in [4], in [5] and in [6] was inactive. The compound was called inactive in assay [7], in assay [8], in [9], in assay [10], in assay [11] and in assay [12]. In addition, the compound was classed as inactive in assay [13], in [14] and in assay [15].
For `COC(=O)[C@H]1[C@H]2C[C@@H]3c4[nH]c5cc(OC)ccc5c4CCN3C[C@H]2C[C@@H](OC(=O)c2cc(OC)c(OC)c(OC)c2)[C@@H]1OC`, the result in [1], in [4], in [5], in [6], in [7] and in assay [12] was inactive. Also, the result in assay [16] was inactive. In addition, the AC50 was 30.5 µM (active) in [2]; 9.75 µM (active) in assay [8]; 49.8 µM (active) in assay [9]; 31.4 µM (active) in [10]; 67.4 µM (active) in assay [11]; 42.2 µM (active) in [14].
`O=C1O[C@H]([C@H](O)CO)C(O)=C1O`: the outcome in assay [1], in assay [17], in assay [2], in [4], in assay [5] and in assay [6] was inactive. Also, the result in assay [7], in assay [8], in [9], in assay [10], in [11] and in assay [12] was inactive. The outcome in [15] was inactive. In assay [3], the AC50 was 64.4 µM (active).
Regarding `O=NO`, the compound was classed as inactive in assay [1], in assay [2], in assay [3], in assay [4], in assay [5] and in assay [6]. Further, the outcome in [7], in assay [8], in assay [9], in assay [10], in assay [11] and in [12] was inactive. In addition, in assay [13], the compound was called inactive.
On to `O=C1CCCCC1`, for which the outcome in assay [1], in assay [2], in [3], in [4], in assay [5] and in assay [7] was inactive. The compound was called inactive in assay [8], in assay [18], in assay [9], in assay [10], in [11] and in assay [12]. The call in assay [13], in assay [14], in assay [15] and in assay [16] was inactive. The AC50 in assay [6] is 0.0727 µM (active).
As for `Cn1cnc2c1c(=O)[nH]c(=O)n2C`, the compound was classed as inactive in [1], in assay [2], in assay [4], in assay [5], in assay [6] and in assay [7]. Further, the call in assay [8], in assay [18], in assay [9], in [10], in [11] and in assay [12] was inactive. Besides, the result in assay [13], in assay [14] and in assay [16] was inactive.

The AC50 is the concentration at which the activity in the assay is half-maximal.
